Data published in PubChem BioAssay AID1159580 (chemical genetic matrix, 2015).
Where “and” joins values, the source holds several entries; their conditions need not be identical. Equal entries are not always repeated. About 2,000 (36%) of roughly 5,500 compounds were called active. Roughly 18% stayed inconclusive and do not appear here. No stated cut-off is given here; in the data, active means normalized growth mostly below about 0.91 (no sharp cut-off); inconclusive means no clear call, values can overlap the other calls; inactive means mostly above about 0.92. Some of the results follow.

Experiment: chemical genetic growth profiling, strain panel (AID 1159580);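 further: tested at 20 µM; growth read once vehicle control cultures reached saturation at 30 °C; 1 = growth at the plate median or of vehicle wells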
Conditions: S. cerevisiae deletion strains, growth OD

**Q.** For `C=C[C@@](C)(O)CCC1C(=C)CCC2[C@@](C)(CO)CCC[C@]12C` (stereo partly drawn), which normalized growth (locus YAL021C, strain ccr4, stronger effect = lower value) is on record?
**A.** 0.994 (inactive)

**Q.** What about the normalized growth (locus YAL026C, strain drs2, stronger effect = lower value) of the same compound?
**A.** 0.972 (inactive)

**Q.** And the normalized growth (locus YAL030W, strain snc1, stronger effect = lower value)?
**A.** 1.07 (inactive)

**Q.** What about the normalized growth (locus YBL061C, strain skt5, stronger effect = lower value) of the same compound?
**A.** 1.06 (inactive)

**Q.** What about the normalized growth (locus YBR009C, strain hhf1, stronger effect = lower value) of the same compound?
**A.** 0.925 (inactive)

**Q.** And the normalized growth (locus YBR021W, strain FUR4, stronger effect = lower value)?
**A.** 0.772 (active)

**Q.** And the normalized growth (locus YBR023C, strain chs3, stronger effect = lower value)?
**A.** 1.02 (inactive)

**Q.** And the normalized growth (locus YBR171W, strain sec66, stronger effect = lower value)?
**A.** 1.08 (inactive)

**Q.** And the normalized growth (locus YBR229C, strain ROT2, stronger effect = lower value)?
**A.** 1.06 (inactive)

**Q.** What about the normalized growth (locus YBR231C, strain swc5, stronger effect = lower value) of the same compound?
**A.** 1.12 [resistant] (active)

**Q.** What about the normalized growth (locus YBR279W, strain paf1, stronger effect = lower value) of the same compound?
**A.** 0.997 (inactive)

**Q.** What about the normalized growth (locus YCL011C, strain gbp2, stronger effect = lower value) of the same compound?
**A.** 1.02 (inactive)

**Q.** What about the normalized growth (locus YCL016C, strain dcc1, stronger effect = lower value) of the same compound?
**A.** 0.974 (inactive)

**Q.** What about the normalized growth (locus YCL029C, strain bik1, stronger effect = lower value) of the same compound?
**A.** 0.972 (inactive)

**Q.** What about the normalized growth (locus YCL061C, strain MRC1, stronger effect = lower value) of the same compound?
**A.** 0.963 (inactive)

**Q.** What about the normalized growth (locus YCL069W, strain vba3, stronger effect = lower value) of the same compound?
**A.** 1.03 (inactive)

**Q.** And the normalized growth (locus YCR088W, strain abp1, stronger effect = lower value)?
**A.** 1.06 (inactive)

**Q.** What about the normalized growth (locus YDL005C, strain med2, stronger effect = lower value) of the same compound?
**A.** 1.05 (inactive)

**Q.** And the normalized growth (locus YDL035C, strain GPR1, stronger effect = lower value)?
**A.** 0.794 (active)

**Q.** And the normalized growth (locus YDL040C, strain nat1, stronger effect = lower value)?
**A.** 1.08 [resistant] (active)

**Q.** And the normalized growth (locus YDL074C, strain BRE1, stronger effect = lower value)?
**A.** 0.982 (inactive)

**Q.** What about the normalized growth (locus YDL101C, strain DUN1, stronger effect = lower value) of the same compound?
**A.** 1.05 (inactive)

**Q.** What about the normalized growth (locus YDL134C, strain PPH21, stronger effect = lower value) of the same compound?
**A.** 0.979 (inactive)

**Q.** What about the normalized growth (locus YDL185W, strain tfp1, stronger effect = lower value) of the same compound?
**A.** 1.02 (inactive)

**Q.** What about the normalized growth (locus YDL192W, strain arf1, stronger effect = lower value) of the same compound?
**A.** 0.989 (inactive)

**Q.** What about the normalized growth (locus YDR001C, strain nth1, stronger effect = lower value) of the same compound?
**A.** 1.08 [resistant] (active)

**Q.** And the normalized growth (locus YDR069C, strain doa4, stronger effect = lower value)?
**A.** 1.05 (inactive)

**Q.** What about the normalized growth (locus YDR101C, strain arx1, stronger effect = lower value) of the same compound?
**A.** 0.915 (active)

**Q.** What about the normalized growth (locus YDR137W, strain rgp1, stronger effect = lower value) of the same compound?
**A.** 0.758 (active)

**Q.** And the normalized growth (locus YDR150W, strain NUM1, stronger effect = lower value)?
**A.** 1.09 (inactive)

**Q.** What about the normalized growth (locus YDR159W, strain sac3, stronger effect = lower value) of the same compound?
**A.** 0.997 (inactive)

**Q.** And the normalized growth (locus YDR162C, strain NBP2, stronger effect = lower value)?
**A.** 0.84 (inactive)

**Q.** What about the normalized growth (locus YDR195W, strain ref2) of the same compound?
**A.** 1.25 [resistant] (active)

**Q.** And the normalized growth (locus YDR297W, strain sur2, stronger effect = lower value)?
**A.** 1.04 (inactive)

**Q.** And the normalized growth (locus YDR318W, strain mcm21, stronger effect = lower value)?
**A.** 0.99 (inactive)

**Q.** What about the normalized growth (locus YDR334W, strain swr1, stronger effect = lower value) of the same compound?
**A.** 1.1 [resistant] (active)

**Q.** What about the normalized growth (locus YDR335W, strain msn5, stronger effect = lower value) of the same compound?
**A.** 0.982 (inactive)

**Q.** And the normalized growth (locus YDR388W, stronger effect = lower value)?
**A.** 1.02 (inactive)

**Q.** What about the normalized growth (locus YDR392W, strain spt3, stronger effect = lower value) of the same compound?
**A.** 0.833 (inactive)

**Q.** And the normalized growth (locus YDR502C, strain sam2, stronger effect = lower value)?
**A.** 0.985 (inactive)

**Q.** What about the normalized growth (locus YEL003W, strain gim4, stronger effect = lower value) of the same compound?
**A.** 0.948 (inactive)

**Q.** And the normalized growth (locus YEL037C, strain rad23, stronger effect = lower value)?
**A.** 1.05 (inactive)

**Q.** What about the normalized growth (locus YEL061C, strain CIN8 (second series), stronger effect = lower value) of the same compound?
**A.** 1.07 (inactive)

**Q.** What about the normalized growth (locus YEL061C, strain CIN8, stronger effect = lower value) of the same compound?
**A.** 1.07 (inactive)

**Q.** What about the normalized growth (locus YER015W, strain faa2, stronger effect = lower value) of the same compound?
**A.** 1 (inactive)

**Q.** And the normalized growth (locus YER016W, strain bim1, stronger effect = lower value)?
**A.** 1.05 (inactive)

**Q.** And the normalized growth (locus YER110C, stronger effect = lower value)?
**A.** 1.06 (inactive)

**Q.** And the normalized growth (locus YER111C, strain swi4, stronger effect = lower value)?
**A.** 1.07 (inactive)

**Q.** And the normalized growth (locus YER155C, strain BEM2 (second series), stronger effect = lower value)?
**A.** 1.22 [resistant] (active)

**Q.** And the normalized growth (locus YER155C, strain BEM2, stronger effect = lower value)?
**A.** 1.09 [resistant] (active)

**Q.** What about the normalized growth (locus YER167W, strain BCK2, stronger effect = lower value) of the same compound?
**A.** 1.01 (inactive)

**Q.** And the normalized growth (locus YFR010W, strain ubp6, stronger effect = lower value)?
**A.** 1.07 (inactive)

**Q.** What about the normalized growth (locus YGL078C, strain dbp3, stronger effect = lower value) of the same compound?
**A.** 0.871 (active)

**Q.** What about the normalized growth (locus YGL086W, strain mad1, stronger effect = lower value) of the same compound?
**A.** 1 (inactive)

**Q.** What about the normalized growth (locus YGL167C, strain pmr1, stronger effect = lower value) of the same compound?
**A.** 1.06 (inactive)

**Q.** And the normalized growth (locus YGL173C, strain kem1, stronger effect = lower value)?
**A.** 0.913 (inactive)

**Q.** What about the normalized growth (locus YGL227W, strain vid30, stronger effect = lower value) of the same compound?
**A.** 1.06 (inactive)

**Q.** What about the normalized growth (locus YGL240W, strain doc1, stronger effect = lower value) of the same compound?
**A.** 0.974 (inactive)

**Q.** And the normalized growth (locus YGL248W, strain PDE1, stronger effect = lower value)?
**A.** 0.982 (inactive)

**Q.** And the normalized growth (locus YGL253W, strain hxk2, stronger effect = lower value)?
**A.** 1.02 (inactive)

**Q.** And the normalized growth (locus YGR078C, strain PAC10, stronger effect = lower value)?
**A.** 1.02 (inactive)

**Q.** And the normalized growth (locus YGR135W, strain pre9, stronger effect = lower value)?
**A.** 0.992 (inactive)

**Q.** And the normalized growth (locus YGR252W, strain gcn5, stronger effect = lower value)?
**A.** 0.92 (inactive)

**Q.** What about the normalized growth (locus YHR013C, strain ard1, stronger effect = lower value) of the same compound?
**A.** 1.11 (inactive)

**Q.** What about the normalized growth (locus YHR027C, strain rpn1, stronger effect = lower value) of the same compound?
**A.** 1.02 (inactive)

**Q.** And the normalized growth (locus YHR030C, strain SLT2, stronger effect = lower value)?
**A.** 1.09 [resistant] (active) and 0.872 (inactive)

**Q.** What about the normalized growth (locus YHR079C, strain IRE1 (second series), stronger effect = lower value) of the same compound?
**A.** 1.05 (inactive)

**Q.** What about the normalized growth (locus YHR079C, strain IRE1, stronger effect = lower value) of the same compound?
**A.** 0.862 (inactive)

**Q.** What about the normalized growth (locus YHR094C, strain hxt1, stronger effect = lower value) of the same compound?
**A.** 1.04 (inactive)

**Q.** What about the normalized growth (locus YHR129C, strain ARP1, stronger effect = lower value) of the same compound?
**A.** 1.05 (inactive)

**Q.** And the normalized growth (locus YHR142W, strain chs7, stronger effect = lower value)?
**A.** 1.01 (inactive)

**Q.** And the normalized growth (locus YHR200W, strain rpn10, stronger effect = lower value)?
**A.** 1.02 (inactive)

**Q.** And the normalized growth (locus YIL066C, strain RNR3, stronger effect = lower value)?
**A.** 0.996 (inactive)

**Q.** What about the normalized growth (locus YIL073C, strain SPO22, stronger effect = lower value) of the same compound?
**A.** 1.01 (inactive)

**Q.** And the normalized growth (locus YIL125W, strain kgd1, stronger effect = lower value)?
**A.** 0.973 (inactive)

**Q.** What about the normalized growth (locus YIR030C, strain dcg1, stronger effect = lower value) of the same compound?
**A.** 1.05 (inactive)

**Q.** And the normalized growth (locus YJL092W, strain hpr5, stronger effect = lower value)?
**A.** 1.02 (inactive)

**Q.** What about the normalized growth (locus YJL095W, strain BCK1 (second series), stronger effect = lower value) of the same compound?
**A.** 1.07 (inactive)

**Q.** And the normalized growth (locus YJL095W, strain BCK1, stronger effect = lower value)?
**A.** 1.02 (inactive) and 0.886 (inactive)

**Q.** What about the normalized growth (locus YJL115W, strain asf1, stronger effect = lower value) of the same compound?
**A.** 1.07 (inactive)

**Q.** What about the normalized growth (locus YJL129C, strain trk1, stronger effect = lower value) of the same compound?
**A.** 1.02 (inactive)

**Q.** And the normalized growth (locus YJL134W, strain LCB3, stronger effect = lower value)?
**A.** 1.07 (inactive)

**Q.** And the normalized growth (locus YJL154C, strain vps35, stronger effect = lower value)?
**A.** 1.09 [resistant] (active)

**Q.** And the normalized growth (locus YJL164C, strain tpk1, stronger effect = lower value)?
**A.** 0.963 (inactive)

**Q.** What about the normalized growth (locus YJL166W, strain qcr8, stronger effect = lower value) of the same compound?
**A.** 0.968 (inactive)

**Q.** And the normalized growth (locus YJL168C, strain set2, stronger effect = lower value)?
**A.** 1.07 (inactive)

**Q.** And the normalized growth (locus YJL187C, strain SWE1 (second series), stronger effect = lower value)?
**A.** 0.995 (inactive)

**Q.** What about the normalized growth (locus YJL187C, strain SWE1, stronger effect = lower value) of the same compound?
**A.** 1.01 (inactive)
